From article PMC4336329 (PLoS ONE, 2015)
Out of some 310,000 compounds screened, about 2,200 (0.71%) showed an effect of 50% or more. The effect is printed as a negative number. The full list was thinned out, with strong results kept by preference.

The compounds below were run against human ether-à-go-go-related gene (hERG) potassium channel (human, UniProt Q12809) (assay: primary screen, population patch clamp on CHO cells stably expressing hERG; higher = less effect of the substance).
Protocol: Briefly, Chinese hamster ovary (CHO) cells stably expressing the hERG channel were dislodged from tissue culture flasks and dispensed into PPC plates. […] During the recording, background leak currents were estimated by a 100 ms step to -80 mV from an initial holding potential of -70 mV and subtracted from the subsequent current measurement. The campaign was conducted in two phases using slight differences in recording protocol. In the first phase, the initial voltage pulse used a 100 ms step to -30 mV from a holding potential of -70 mV, a 2 s conditioning step to +25 mV, and a 2 s test step to -30 mV. During the second phase of the screen, the potential during the conditioning step was raised to +45 mV. In both phases of the campaign, a secondary voltage pulse was applied using the same parameters as the second phase initial pulse. The initial and secondary pulses were applied in the absence of compound, and upon application of 1 μM and 10 μM test concentrations. Small molecule effects on hERG current density were quantified by […].

Chain of human ether-à-go-go-related gene (hERG) potassium channel (Q12809 whole entry, looked up): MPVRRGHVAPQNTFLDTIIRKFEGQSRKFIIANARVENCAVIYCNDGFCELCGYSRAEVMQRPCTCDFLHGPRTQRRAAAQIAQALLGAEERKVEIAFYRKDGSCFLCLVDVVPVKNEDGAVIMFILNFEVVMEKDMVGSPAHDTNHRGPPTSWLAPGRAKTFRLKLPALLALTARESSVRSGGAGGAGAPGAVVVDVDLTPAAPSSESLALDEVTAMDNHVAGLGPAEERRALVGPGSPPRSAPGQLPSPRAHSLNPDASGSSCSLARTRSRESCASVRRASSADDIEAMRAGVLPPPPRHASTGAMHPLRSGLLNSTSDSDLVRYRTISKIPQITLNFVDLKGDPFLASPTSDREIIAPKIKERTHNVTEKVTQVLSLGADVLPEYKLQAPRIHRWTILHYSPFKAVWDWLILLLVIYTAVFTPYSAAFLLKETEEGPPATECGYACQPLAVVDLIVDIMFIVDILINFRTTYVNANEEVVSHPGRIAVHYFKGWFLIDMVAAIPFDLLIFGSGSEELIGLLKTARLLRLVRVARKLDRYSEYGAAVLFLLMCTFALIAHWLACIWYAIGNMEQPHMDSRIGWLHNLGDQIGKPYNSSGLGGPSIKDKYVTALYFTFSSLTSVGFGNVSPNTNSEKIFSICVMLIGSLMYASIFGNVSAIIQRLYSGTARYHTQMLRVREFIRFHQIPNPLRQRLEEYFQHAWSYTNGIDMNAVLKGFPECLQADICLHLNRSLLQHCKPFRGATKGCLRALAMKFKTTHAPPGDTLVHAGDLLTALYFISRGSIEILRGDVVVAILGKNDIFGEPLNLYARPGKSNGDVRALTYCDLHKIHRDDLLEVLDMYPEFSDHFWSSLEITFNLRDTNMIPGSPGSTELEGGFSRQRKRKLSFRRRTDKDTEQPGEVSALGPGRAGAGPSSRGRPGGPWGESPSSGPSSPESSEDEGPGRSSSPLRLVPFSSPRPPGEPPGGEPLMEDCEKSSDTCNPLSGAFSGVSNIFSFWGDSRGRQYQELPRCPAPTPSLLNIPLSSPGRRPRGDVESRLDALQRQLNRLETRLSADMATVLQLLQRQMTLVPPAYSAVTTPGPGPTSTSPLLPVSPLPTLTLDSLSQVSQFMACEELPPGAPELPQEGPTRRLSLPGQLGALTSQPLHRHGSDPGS

| Compound | hERG current change (%, negative = inhibition) at 1uM [%] |
| --- | --- |
| COCCN(C(=O)CSc1nc2ccccc2c(=O)n1CC(C)C)c1c(N)n(Cc2ccccc2)c(=O)[nH]c1=O | 11.8 |
| CCCn1nnnc1NCc1ccc(N2CCCC2)cc1 | -1.22 |
| COc1ccc(S(=O)(=O)N2N=C(c3cccc(NS(C)(=O)=O)c3)CC2c2ccco2)cc1 (centres unmarked) | 16.4 |
| Cc1ccc(-n2c(-c3ccc(Br)cc3)c[n+]3c2CCc2ccc4cccnc4c2-3)cc1.[Br-] | -86.6 |
| Cc1nn(Cc2ccccc2)c(C)c1C(=O)N1CCN(CC(=O)Nc2ccccc2Cl)CC1 | -13.4 |
| O=C(NCc1ccc(F)cc1)c1c2c(nc3ccccc13)CCN(Cc1ccccc1)C2 | 0.811 |
| N=c1c(C(=O)NC2CCCCC2)cc2c(=O)n3ccccc3nc2n1Cc1ccccc1 | -10.1 |
| O=C(Cn1cccc1C(=O)c1ccccc1)NCCCN1CCc2ccccc2C1 | -41.7 |
| COc1ccc(N2CCN(C(=O)c3cccc(Br)c3)CC2)c([N+](=O)[O-])c1 | -85.9 |
| Cc1ccc(NCCC(=O)c2cccs2)cc1C | 5.33 |
| Cc1ccc(C)c(NC(=S)N2CCN(CCO)CC2)c1 | 5.15 |
| COc1ccc(-c2ccnc3nc(N4CCN(c5ccccc5)CC4)nn23)cc1 | 14.9 |
| COc1ccc(CC(NC(C)=O)C(=O)NC2CCN(C(=O)Nc3ccc(Cl)cc3)CC2)cc1OC (centres unmarked) | 10.2 |
| CCCn1c(SCC(=O)Nc2nonc2C)nnc1-c1ccoc1C | 5.83 |
| CCN(CC)/C(N)=N/c1nc(C)cc(C)n1 | 3.23 |
| Nc1ccc(-n2nnnc2-c2ccco2)cc1 | 11.1 |
| N#Cc1ccc(S(=O)(=O)NCC(=O)OCC(=O)NCCc2ccccc2)cc1 | 14.7 |
| CCOc1ccc(N(CC(=O)NC2CCCCC2)C(=O)CNC(=O)c2ccco2)cc1 | -5.99 |
| Cc1ccc(NC(=O)/C(C#N)=C/c2ccc(C)s2)c(C)c1 | 14.2 |
| Cc1cc(C)n2c(Br)c(CSc3nc4ccccc4s3)nc2n1 | -19.3 |
| NNC(=O)C1CC(O)CN1S(=O)(=O)c1ccc(Cl)cc1 (centres unmarked) | 6.56 |
| Cn1c2ccccc2n2c(=O)c(=O)n(CC(=O)N3CCCc4ccccc43)nc12 | -1.27 |
| COc1ccc(C(=O)NC2CC2)cc1OC1CCN(Cc2cnn(C)c2C)CC1 | -2 |

| Compound | hERG current change (%, negative = inhibition) at 1uM [%] |
| --- | --- |
| CCN1CCN(C(=S)c2ccc(SC)cc2)CC1 | -18 |
| Cc1ccc(S(=O)(=O)N2CCN(C(=O)c3cccs3)CC2)cc1C | 2.03 |
| Cc1ccc(CN2CCN(Cc3ccncc3)CC2CCO)o1 (centres unmarked) | -1.98 |
| O=C(CN1CCN(C(=O)c2c(F)cccc2F)CC1)Nc1ccccc1C(F)(F)F | 3.09 |
| CCOC(=O)C1(CCOc2ccccc2)CCN(Cc2ccc(OC)cc2)CC1 | -77.4 |
| COc1cc(Cl)ccc1OCc1cc(C(=O)N(C)CC2CCCCO2)no1 (centres unmarked) | 2.24 |
| CCCOc1ccc(C2C(C(=O)c3ccc(C)o3)=C(O)C(=O)N2Cc2ccco2)cc1OCC (centres unmarked) | 14.9 |
| CCOc1ccc(CN2CCN(Cc3ccsc3)C(CCO)C2)cc1CO (centres unmarked) | -17.3 |
| CN(CC1CCCN(CCc2cccc(C(F)(F)F)c2)C1)C(=O)c1ccc2nc[nH]c2c1 (centres unmarked) | 5.78 |
| Cc1ccc(OCC(=O)NC2CCS(=O)(=O)C2)cc1 (centres unmarked) | 4.41 |
| Cc1cc(C)nc(OC(C(=O)O)C(OCCC(C)C)(c2ccccc2)c2ccccc2)n1 (centres unmarked) | 10.8 |
| CC(=O)c1ccc(N2CCCCCC2)c(F)c1 | 0.156 |
| CCn1c2ccccc2c2cc(NC(=O)COC(=O)c3ccccc3O)ccc21 | 15 |
| CC1CN(CC(O)COC(c2ccc(Cl)cc2)c2ccc(Cl)cc2)CC(C)O1.Cl (centres unmarked) | -2.64 |
| O=C1CCN(CCc2ccccc2)CCN1[C@H](CSc1ccccc1)c1ccccc1 | -72.2 |
| COc1ccccc1NCC(=O)N/N=C/c1cccnc1 | 4.49 |
| CC(=O)c1cccc(CN2CCC(CO)(CCOc3ccccc3)CC2)c1 | -3.07 |
| O=C(c1cccc(C(F)(F)F)c1)N1CCN(S(=O)(=O)c2ccc(Cl)s2)CC1 | 3.68 |
| Cc1nc(SCCC(=O)O)c2cc(-c3ccccc3)sc2n1 | 6.67 |
| CCCCCCCN1C(Nc2ccccc2)=NC[C@@H]1C | -55.2 |
| CC(=O)NC(c1ccco1)c1ccc2cccnc2c1O (centres unmarked) | -3.48 |
| Cc1cccn2c(=O)nc(SCC(=O)NCc3ccco3)nc12 | 4.54 |
| CCc1ccccc1NC(=O)CN1CCN(C(=O)c2cccc(-n3cnnn3)c2)CC1 | -5.51 |

| Compound | hERG current change (%, negative = inhibition) at 1uM [%] |
| --- | --- |
| CC(C)C(=O)NC(NC(=S)Nc1ccc(S(N)(=O)=O)cc1)C(Cl)(Cl)Cl (centres unmarked) | 12.7 |
| CC(C)Oc1cccc(C(=O)C2CCCN(C3CCOCC3)C2)c1 (centres unmarked) | -5.96 |
| COc1ccc(C(=O)NC2CC2)cc1OC1CCN(Cc2ccc(F)cc2)CC1 | -81.9 |
| O=C(NCCN1CCN(C(=O)c2ccc([N+](=O)[O-])cc2)CC1)C(=O)NCc1ccccc1 | -85.9 |
| Cc1ccc(OCCN(C)C(=O)c2cc(COc3ccc(F)cc3F)on2)cc1 | -0.323 |
| COc1ccc(C(=O)c2c3ccc([N+](=O)[O-])cc3[n+]([O-])n2CCC[NH3+])cc1.[Cl-] | -13.5 |
| CN1CCN(c2ccc([N+](=O)[O-])cc2C(=O)Nc2ccccc2)CC1 | -59.8 |
| CN(C)CCCN(C(=O)c1ccc2c(c1)OCCO2)c1nc2ccc(Cl)cc2s1.Cl | -3.81 |
| CC(C)CNS(=O)(=O)c1ccc(OCC(=O)Nc2ccc3c(c2)OCCO3)cc1 | 14.4 |
| Cc1ccc2nc3c(cc(C(=O)NCc4ccco4)c(=N)n3C3CCCC3)c(=O)n2c1 | -83.2 |
| Cc1ccc(OCc2cc(C(=O)NCC(C)(C)N3CCOCC3)no2)cc1C | 4.83 |
| CC(C)(C)OC(=O)N[C@@H](Cc1ccccc1)C(=O)N1CCC(C(=O)N[C@@H](Cc2c[nH]c3ccccc23)C(=O)O)CC1 | 15 |
| Cl.c1ccc(C(OCCN2CCNCC2)c2ccccc2)cc1 | 4.05 |
| CN1CCN(c2ccccc2NC(=O)c2ccc([N+](=O)[O-])cc2Cl)CC1 | 0.769 |
| O=C(Nc1ccc2c(c1)OCCO2)C1CCN(C(=O)c2ccc(Cl)cc2)CC1 | 3.04 |
| Cc1ccc(C(=O)N/C(=C\c2ccccc2)C(=O)NCc2ccncc2)cc1 | -77.1 |
| CCCN1CCC(=O)N([C@H](CSc2ccc(C)cc2)c2ccccc2)CC1 | -76.3 |
| C=CCn1c(SCC(=O)N2CCCC2=O)nc2sc(CC)cc2c1=O | -20 |
| Br.CCn1c2c(c(=N)c3ccccc31)CCC2 | 12 |
| CC(C)CNS(=O)(=O)c1ccc(NC(=O)Cn2nc(-c3ccc(F)cc3)ccc2=O)cc1 | 7.17 |
| N=c1c(C(=O)NCc2ccc(F)cc2)cc2c(=O)n3ccccc3nc2n1Cc1cccnc1 | -80.3 |
| CCc1ccc(CN2CCC(n3nccc3NC(=O)c3ccccc3C)CC2)cc1 | -85.1 |
| C=CCN(CC=C)CCOc1ccccc1[N+](=O)[O-].O=C(O)C(=O)O | 1.55 |

| Compound | hERG current change (%, negative = inhibition) at 1uM [%] |
| --- | --- |
| CCOC(=O)C1CCCN(Cc2nc(N)nc(Nc3ccc(C)cc3)n2)C1 (centres unmarked) | -47.6 |
| S=c1[nH]nc(-c2ccc(Cl)cc2)n1-c1ccc2c(c1)OCCO2 | 7.4 |
| COc1cccc(C2=CC(c3cc(OC)ccc3OC)n3nnnc3N2)c1 (centres unmarked) | 15.2 |
| Cc1cc2c(cc1S(=O)(=O)NC1CCCCC1C)OCC(=O)N2 (centres unmarked) | 5.01 |
| Cc1ccc(S(=O)(=O)N2CCCCC2)cc1NC(=O)COC(=O)Cc1c(F)cccc1Cl | 14.5 |
| Cc1ccc(OCCNC(=O)c2ccc(NC(=O)CC3SC(N4CCCC4)=NC3=O)cc2)cc1 (centres unmarked) | -6.94 |
| CN(CC(=O)N1CCCCCC1)S(=O)(=O)c1ccc(Br)cc1 | 0.738 |
| Cc1ccc(-n2c(SCC3CNC(=O)O3)nnc2-c2ccccc2)cc1C (centres unmarked) | 0.305 |
| O=C(c1cccc(N2C(=O)C3CC=CCC3C2=O)c1)N1CCCc2ccccc21 (centres unmarked) | -16.3 |
| CCOc1ccc(NC(=O)CN2CCN(S(=O)(=O)c3ccc(Cl)cc3)CC2)cc1 | 10.8 |
| Cc1ccc(S(=O)(=O)NCCC(=O)NC2CCCC2)cc1 | 1.28 |
| COc1ccc(OCCCC(=O)Nc2nc(C)c(C(C)=O)s2)cc1 | 10.2 |
| Cc1nc2ncnn2c(C)c1CCC(=O)N1CCc2ccccc2C1 | -19.5 |
| CCOC(=O)c1c(NC(=O)c2ccc(N3C(=O)[C@@H]4[C@H](C3=O)[C@H]3C=C[C@@H]4C3)cc2)sc2c1CCCC2 | 4.8 |
| COc1ccccc1C(=O)Nc1ccnn1C1CCN(CC2CC=CCC2)CC1 (centres unmarked) | -69.1 |
| Br.N=C1c2ccccc2CN1c1ccc(N2CCOCC2)c(S(=O)(=O)Nc2ccc(Cl)cc2)c1 | -89.2 |
| CCN(CC)CCCNC(=O)c1sc2nc(-c3ccc(F)cc3)cn2c1C | -55.5 |
| Cc1ccc(CSCC(=O)NCc2cccs2)cc1 | 7.51 |
| c1ccc(-c2nc(N3CCOCC3)c3ccccc3n2)nc1 | 5.13 |
| COc1ccc(/C=C(/NC(=O)c2ccc([N+](=O)[O-])cc2)C(=O)NCCCN(C)C)cc1 | -65.3 |
